According to PubChem BioAssay (NCATS):
Values without a mark were called inactive. Rule as the data show it: active = potency below about 10 µM; inactive = the rest.

The compounds below were run against Lysosomal acid glucosylceramidase (Homo sapiens) (UniProt P04062) (assay: Glucocerebrosidase-p2 (AID 348)). Settings: purified GBA, blue fluorogenic substrate, 40 min.
Excerpt: Beta-glucocerebrosidase catalyzes the hydrolysis of beta-glucocerebroside to glucose and ceramide. The inherited deficiency of beta-glucocerebrosidase results in Gaucher disease, which is characterized by a wide variety of symptoms including hepatosplenomegaly, anemia, thrombocytopenia, bony lesions and bone marrow infiltration with characteristic storage cells, known as Gaucher cells. There are also forms of the disorder affecting the central nervous system. Patients with the same genotypes can manifest with diverse clinical presentations and it is believed that improper folding and trafficking of beta-glucocerbrosidase may contribute to the phenotypes observed.
Low molecular weight molecules, acting as chaperones, may potentially restore trafficking of misfolded beta-glucocerebrosidase from the endoplasmic reticulum to the lysosomes, thereby enhancing functional lysosomal beta-glucocerebrosidase activity.
Using normal beta-glucocerebrosidase, an assay was developed to screen for small molecule inhibitors that could potentially act as molecular chaperones on the mutant forms [developed with NIH investigator Dr. Ellen Sidransky#s laboratory]. Two pro-fluorescent substrates were chosen for two screens against a small molecule library. One beta-glucocerebrosidase assay used Resorufin beta-D-Glucopyranoside (Marker Gene Technology Inc.), generating a red fluorescent product. The second assay used […] fluorescent product. The Km for the Resorufin beta-D-Glucopyranoside and Fluorescein di-beta-D-Glucopyranoside were determined to be 71.2 uM and 855 uM, respectively. The IC50 values of Conduritol B Epoxide, a known glucocerebrosidase inhibitor, were determined to be 87.5 uM and 117 uM, respectively. The use of two difference pro-fluorescent substrates in the screens helped to eliminate false positives. All compounds were screened in a titration series resulting in AC50s (e.g., IC50s or EC50s). Data normalization and AC50 calculations were accomplished using GeneData software.
NCGC Assay Protocol Summary
Both enzyme and substrate were diluted in buffer composed of 50mM citric acid/KH2PO4, 10mM sodium taurocholate and 0.01% tween-20 at pH 5.9. The final concentration of the enzyme was 0.2 nM in both assays. The compound library was titrated in 7 to 15 concentrations for the primary screens with a final concentration ranging from 0.6 nM to 50 uM. This particular assay protocol is for the "blue" substrate, and it was performed in 1536-well plate format as follows:
Blue fluorescence substrate assay:
1 uL substrate (final concentration of 80 uM)
Incubate at room temperature (RT) for 40 minutes
3 uL stop solution (1 M NaOH and 1 M glycine in water)
Read the plate in Viewlux plate reader (Ex=365(10) and Em=440(10)).
Potency is read from the fitted curve at half-maximal effect.

Lysosomal acid glucosylceramidase (Homo sapiens), sequence (P04062 whole entry, looked up): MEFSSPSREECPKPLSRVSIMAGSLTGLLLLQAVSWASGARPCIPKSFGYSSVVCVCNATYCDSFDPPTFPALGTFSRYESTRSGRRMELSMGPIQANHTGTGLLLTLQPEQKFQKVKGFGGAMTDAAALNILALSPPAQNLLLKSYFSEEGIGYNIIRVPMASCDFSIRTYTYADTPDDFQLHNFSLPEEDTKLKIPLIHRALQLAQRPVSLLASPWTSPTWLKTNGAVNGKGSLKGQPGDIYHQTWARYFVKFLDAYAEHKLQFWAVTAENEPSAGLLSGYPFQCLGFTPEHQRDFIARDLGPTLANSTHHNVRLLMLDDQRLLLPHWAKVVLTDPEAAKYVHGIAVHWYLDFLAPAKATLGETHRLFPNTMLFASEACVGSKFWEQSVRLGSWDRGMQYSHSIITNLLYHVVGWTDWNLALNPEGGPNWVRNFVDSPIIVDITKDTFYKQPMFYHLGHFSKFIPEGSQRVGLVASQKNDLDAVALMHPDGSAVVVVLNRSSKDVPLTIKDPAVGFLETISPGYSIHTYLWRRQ

| Structure (SMILES) | Potency |
| --- | --- |
| Nc1nc(-c2cccnc2)cc(-c2cc(-c3cccnc3)nc(N)n2)n1 | > 11.4 µM |
| NC(=O)CS(=O)C[C@H](N)C(=O)O (stereo not given in full) | > 11.4 µM |
| c1ccc2nc(CC[C@@H]3CCCCN3)ccc2c1 | > 11.4 µM |
| O[C@@H](COc1ccc(Cl)cc1Cl)CN1CCCC1 | > 11.4 µM |
| Cc1c2cnccc2c(C)c2c1c1ccccc1n2CCOC(=O)c1ccccc1 | > 11.4 µM |
| CN1CCN(CCCNN)CC1 | > 11.4 µM |
| C[C@H]1[C@H](C)CC[C@]2(C(=O)O)CC[C@]3(C)C(=CC[C@@H]4[C@]5(C)C[C@H](O)[C@@H](O)[C@@](C)(CO)[C@@H]5[C@H](O)C[C@@]43C)[C@H]12 | > 11.4 µM |
| O=[N+]([O-])c1ccc(Nc2nc3ccccc3s2)cc1 | > 11.4 µM |
| COCCn1c(=O)c(-c2cc(F)cc(F)c2)nc2cnc(OC)nc21 | > 11.4 µM |
| C[C@@H]1CC[C@H]2[C@H](C)[C@H]3[C@H](C[C@H]4[C@@H]5CC=C6C[C@@H](O)CC[C@@]6(C)[C@@H]5C[C@@H](O)[C@]34C)N2C1 | > 11.4 µM |
| O=c1c(CCc2ccccc2)nc2cnc(Oc3ccccc3)nc2n1C[C@H]1CCCO1 | > 11.4 µM |
| c1ccc2cc(NCNc3ccc4ccccc4c3)ccc2c1 | > 11.4 µM |
| CSc1cccc(NC(=O)OC2CCCCCCCCCCC2)c1 | > 11.4 µM |
| Cn1c(=O)c(CCc2ccccc2)nc2cnc(N3CCNCC3)nc21 | > 11.4 µM |
| N=C(N)SCCN1CCCCC1 | > 11.4 µM |
| FC(F)(F)c1cccc(-c2nc3nc(Cl)c(Cl)nc3[nH]2)c1 | > 11.4 µM |
| O=C(O)CSCCc1ccccc1 | > 11.4 µM |
| O=c1c[n+](CCCC[n+]2cc(=O)o[nH]2)[nH]o1 | > 11.4 µM |
| CC(=O)Nc1nc(NC(C)=O)c2[nH]c(CO)nc2n1 | > 11.4 µM |
| COc1ccc(C(=O)N2CCC3(CC2)CN(c2ccccc2)C3)cc1 | > 11.4 µM |

| Structure (SMILES) | Potency |
| --- | --- |
| S=C1NCN2CCN(CC2)CNC(=S)C(=S)NCN2CCN(CC2)CNC1=S | > 11.4 µM |
| C=C(CC(=O)O)C(=O)O (tested in a mixture with another compound) | > 11.4 µM |
| C[C@@H]1CCCC(CC(=O)O)(CC(=O)O)C1 | > 11.4 µM |
| O=C(O)c1nn(-c2ccccc2-c2n[nH]c(=O)[nH]c2=O)c(=O)[nH]c1=O | > 11.4 µM |
| Cc1n[nH]c2ccccc2c1=O | > 11.4 µM |
| CC(C)NCC[C@@H](O)c1cc2ccccc2o1 | > 11.4 µM |
| O=C(O)CSC1=NCCN1 | > 11.4 µM |
| c1cc(CSSCc2ccncc2)ccn1 | > 11.4 µM |
| O=C(O)C(=Cc1ccnc2ccccc12)C(=O)O | > 11.4 µM |
| Nc1nc(-c2ccccc2)c(-c2ccccc2)c(-c2nc(N)nc(-c3ccccc3)c2-c2ccccc2)n1 | > 11.4 µM |
| C=CC[C@@H](C(=O)O)c1ccccc1 | > 11.4 µM |
| CN(/N=C\c1ccccc1O)c1ccc2ccccc2n1 | > 11.4 µM |
| C[N+](C)(C)c1ncnc2c1ncn2[C@@H]1C[C@H](O)[C@@H](CO)O1 | > 11.4 µM |
| Cc1nc2ccccc2nc1-c1ccc(N=[N+]([O-])c2ccc(-c3nc4ccccc4nc3C)cc2)cc1 | > 11.4 µM |
| C[C@@]1(CO)[C@H](O)CC[C@]2(C)[C@@H]1CC[C@H]1C[C@H]3C[C@]12CC[C@]3(O)COC(=O)CN | > 11.4 µM |
| Cc1c(NC(=O)Nc2c(Cl)cccc2Cl)c(=O)n(-c2ccccc2)n1C | > 11.4 µM |
| O=S(=O)(O)c1ccc(N=Nc2ccc3c(S(=O)(=O)O)cccc3c2O)c2ccccc12 | > 11.4 µM |
| N[C@@H](CSC(=O)c1ccccc1)C(=O)O | > 11.4 µM |
| C[C@H](NC(=O)c1ccc(Cl)c(Cl)c1)c1ccc(-c2ccccc2)cc1 | > 11.4 µM |
| C[C@H]1CN(CCO)CCN1c1ccccc1 | > 11.4 µM |
